Molecules are shown by their SMILES. The panel holds about 83,000 compounds, 20% with a hit somewhere; the sample as a whole holds those more often.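 Plates (96-well) were seeded with cells, treated with compound at one concentration, and incubated for 48 hours before percent growth was determined.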 Values without a mark were called inactive. Active and inactive are the calls of the source. The calls were made as follows: active = growth percent below 10; inactive = the rest.

Common to all, as to assay: NCI-60 one-dose screen, 48 h (100 = growth as untreated, 0 = no growth, -100 = all killed)
Common to all, as to conditions: 10 µM unless noted

In test [1] the test system is HCT-15 colon.
In test [2] the test system is HT29 colon.
Test [3] relates to SNB-75 CNS.
For test [4], the system named is SNB-19 CNS.
In test [5] the test system is U251 CNS.
Test [6] relates to PC-3 prostate.
For test [7], the system named is SK-MEL-5 melanoma.
In test [8] the test system is UACC-62 melanoma.
Test [9] relates to LOX IMVI melanoma.
Test [10] deals with SK-MEL-28 melanoma.
Test [11] relates to SK-MEL-2 melanoma.
Test [12] concerns EKVX NSCLC.
Test [13] has as its system UO-31 renal.
Test [14] deals with TK-10 renal.
Test [15] relates to ACHN renal.
The test system of test [16] is CAKI-1 renal.
Test [17] deals with A498 renal.
For test [18], the system named is CCRF-CEM leukemia.
For test [19], the system named is MOLT-4 leukemia.
Test [20] concerns SN12C renal.

Regarding `CCOC(=O)c1nnn(C(Cc2ccccc2Cl)C(=O)OCC)c1C` (stereo not given), the growth in test [1] was 107%; in test [2], 86.8%; in test [3], 89.5%; in [4] it was 104%; in [5] it was 96.1%; in test [6], 94%. Also, the growth in test [7] is 101%; in [8], 99.9%; in [9], 104%; in test [10] it was 111%; in test [11] it was 107%; in test [12], 106%. Besides, the growth in test [13] was 89.7%; in [14], 96.6%; in test [15] it was 104%; in [16], 90.8%; in test [17], 103%; in test [18], 88.5%. Moreover, the growth in [19] was 94.6%.
For the compound `O=C(Nc1ccc(N2CCCCC2)c(Cl)c1)c1ccc(Br)o1`, the growth was 61.1% in test [1]; 73.7% in test [2]; 60.7% in test [3]; 78.3% in [4]; 68.5% in test [5]; 58% in test [6]. Further, the growth in [7] is -96.8% (active); in test [8] it was -40.2% (active); in test [9] it was 2.04% (active); in [10] it was 39.6%; in test [11], 91.9%; in test [20], 80.6%. Further, the growth was 51.5% in test [13]; 102% in [14]; 64.3% in test [15]; 94.8% in test [16]; 102% in test [17]; 74.9% in [18]. In addition, in test [19], the growth was 75.4%.
As to `Cc1cc2c(F)c(Oc3ncnc(Nc4ccc(N5C[C@@H](C)N[C@@H](C)C5)cc4)c3C#N)cc(F)c2[nH]1`, the growth in test [1] was 0.331% (active); in test [2] it was -47.6% (active); in test [3] it was -28.2% (active); in test [4] it was 37.4%; in test [5] it was 11.2%; in [6], 42.4%. Besides, the growth in test [7] is 21.7%; in [8] it was 85.8%; in test [9] it was -60.5% (active); in [10], -63.6% (active); in test [11], 96.9%; in [12], 78.7%. Moreover, the growth in test [13] was 70%; in [15], -12.2% (active); in test [16], 40.3%; in test [17], 15.6%; in test [18], 7.66% (active); in test [19] it was -15.9% (active).
For the compound `COc1cc2oc(-c3cccc(C(=O)Nc4ccc(C)cc4)c3)cc(=O)c2c(OC)c1OC`, the growth in [1] is 17.6%; in test [2] it was 11.2%; in test [3], 45.5%; in test [4], 67.9%; in [5], 42.1%; in test [6] it was 45%. The growth is -60.3% (active) in test [7]; -33.8% (active) in [8]; -7.81% (active) in test [9]; 7.12% (active) in [10]; 42.3% in test [11]; 31.6% in test [20]. The growth was 44.3% in [13]; 53.3% in [14]; 34.2% in test [15]; 2.16% (active) in test [16]; 6.03% (active) in test [17]; 34.7% in test [18]. The growth in [19] is 54.7%.
Consider `CN1CCN(c2ccc3nc(/N=C/c4ccc5sc(-c6ccc([N+](=O)[O-])cc6)nc5c4)sc3c2)CC1`, for which the growth in [1] is 102%; in [2], 103%; in test [3] it was 106%; in test [4], 104%; in [5], 93.9%; in test [6] it was 104%. The growth is 90.6% in test [7]; 104% in [8]; 117% in test [9]; 107% in [10]; 111% in [11]; 97.7% in test [12]. Also, the growth in [13] was 92.2%; in test [15], 108%; in test [16], 108%; in test [18], 101%; in [19], 108%.
Take `CCCCCCCSc1ccc(C(=O)O)cc1`: the growth in test [1] was 111%; in [2], 112%; in test [3], 71.2%; in [4], 95.4%; in [5] it was 95.1%; in test [6], 99.9%. The growth is 108% in test [7]; 98.6% in [8]; 103% in test [9]; 105% in [10]; 103% in [11]; 84% in test [13]. The growth in [14] is 105%; in [15], 94.6%; in [16], 103%; in test [17], 97.5%; in test [18] it was 91.5%; in test [19], 106%.
Consider `COc1ccc(/C(C)=N/NS(=O)(=O)c2ccc(C)cc2)cc1OC`, for which the growth in test [1] is 103%; in test [2], 109%; in test [3], 108%; in test [4], 107%; in [5], 99.6%; in [6] it was 91.6%. Besides, the growth is 103% in test [7]; 105% in test [8]; 93.1% in [9]; 123% in [10]; 122% in test [11]; 109% in test [20]. Besides, the growth in [13] is 103%; in test [14], 104%; in [15], 103%; in test [16], 90.4%; in test [17], 87.2%; in [18], 102%. Also, the growth in test [19] was 98.2%.
Consider `C[C@@H]1C(=O)N(C[C@H](Cc2ccccc2)NC(=O)OCc2ccccc2)[C@]1(Cc1ccccc1)C(=O)OC(C)(C)C`, for which the growth was 62.9% in [1]; 56.3% in test [2]; 68.7% in [3]; 71.7% in test [4]; 63.2% in test [5]; 27.5% in test [6]. For the same compound, the growth in [7] is 58.8%; in [8], 51.9%; in test [9] it was 73.3%; in test [10] it was 85.3%; in [11], 76.8%; in test [12] it was 60.3%. In addition, the growth in test [13] is 46.5%; in [14], 67.2%; in test [15], 75.2%; in test [16], 51.4%; in test [17] it was 54%; in test [19], 34%.
Turning to `CCCCNC(=O)NS(=O)(=O)c1ccc(N2N=C(c3ccc(C)cc3C)CC2c2ccc(N(C)C)cc2)cc1` (stereo not given), the growth in test [1] was 35.3%; in test [2] it was 62%; in test [3], 75.4%; in test [4], 75.6%; in test [5] it was 37%; in [6], 38%. Besides, the growth in test [7] is 47%; in [8], 54.8%; in [9], 52.2%; in [10] it was 45.5%; in test [11], 78%; in test [20] it was 59.4%. The growth in [13] was 51.4%; in test [15], 48.6%; in test [16], 63%; in [17] it was 62.6%; in test [18], 43.3%; in [19], 48.4%.
